In the library only some 4.2% were active in any assay of this set; here they are far more common.
RecA intein inh = Mtb RecA intein splicing inhibition; cell-free RecA intein splicing, fluorescence; AID 2221; hit rate 0.75% among 290,000; P9WHJ3; inhibition, % (no concentration beside the values); in the data active means inhibition above about 30%;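 further: 0% = vehicle wells and 100% = reference inhibitor control wells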
GDH-TPI counter = inhibits GDH-TPI coupling enzymes, artifact for Mtb FBA screen. GDH-TPI coupled enzyme counterscreen, NADH absorbance. inhibition, % at 4.8 µM. hit rate 1.2% among 360,000. AID 588335;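 further: 0% = DMSO wells and 100% = wells lacking the enzyme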
CCHFV vOTU inh = CCHFV vOTU protease inhibition | Pep-AMC fluorescence | inhibition, % at 11.5 µM | hit rate 0.55% among 370,000; further: 0% = vehicle wells with enzyme and 100% = no enzyme wells
Mtb betalactam = beta-lactam sensitization of Mtb H37Rv. M. tuberculosis H37Rv growth with meropenem, percent inhibition. inhibition, % at 25 µM. hit rate 0.27% among 330,000. AID 434955; call rule not given here;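 further: growth measured after seven days incubation then overnight dye step; 0% = bacteria only wells and 100% = bacteria with antibiotic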
Mtb FBA inh = Mtb fructose-bisphosphate aldolase inhibition | hit rate 2.3% among 360,000 | inhibition, % at 1 µM | purified M. tuberculosis FBA, fluorescence read-out | P9WQA3; in the data active means inhibition above about 27%;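 further: 0% = vehicle and 100% = reference inhibitor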
Target sequence (P9WQA3 whole entry, looked up): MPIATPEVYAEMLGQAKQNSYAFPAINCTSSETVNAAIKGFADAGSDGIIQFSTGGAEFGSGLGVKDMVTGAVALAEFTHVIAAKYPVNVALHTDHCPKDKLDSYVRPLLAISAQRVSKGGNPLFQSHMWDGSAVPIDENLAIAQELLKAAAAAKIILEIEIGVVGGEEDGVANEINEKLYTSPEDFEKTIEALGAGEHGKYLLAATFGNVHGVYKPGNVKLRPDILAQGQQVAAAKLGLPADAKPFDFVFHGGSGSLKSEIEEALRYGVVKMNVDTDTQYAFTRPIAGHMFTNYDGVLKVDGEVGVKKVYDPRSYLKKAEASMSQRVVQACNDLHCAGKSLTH
Numbers without * were called inactive. Unless noted, no stated cut-off is given here; in the data, active means inhibition above about 30%; inactive means the rest.

For O=C(O)CCn1c(-c2ccccn2)nc2ccccc21 the results were RecA intein inh -1.1, GDH-TPI counter -0.5, CCHFV vOTU inh -12.7, Mtb betalactam 2.5 and Mtb FBA inh 27.1*.
`Cc1ccc(/C=N/N=C/c2ccc(C)s2)s1` gave RecA intein inh 1.3, GDH-TPI counter 18.4, CCHFV vOTU inh 2.1, Mtb betalactam -1.9 and Mtb FBA inh 0.9.
CC(/C=N/NC(=O)c1ccncc1)=C\c1ccccc1 was read as RecA intein inh 6.0, GDH-TPI counter 44.6*, CCHFV vOTU inh 8.5, Mtb betalactam 99.0 and Mtb FBA inh -2.3.
COC(=O)[C@H](CC(C)C)N(CCCc1cn(Cc2ccc(C)cc2)nn1)S(=O)(=O)c1ccccc1Br was read as CCHFV vOTU inh 11.8.
Cn1c(=O)cc2c3c(c(N4CCCCC4)ccc31)C(=O)c1ccccc1-2 was read as RecA intein inh -48.0, GDH-TPI counter 24.4, CCHFV vOTU inh -3.0, Mtb betalactam 8.0 and Mtb FBA inh -2.5.
COCCCN1C(=O)[C@H](CC(=O)NCCCN2CCCC2=O)[C@]2(C(=O)OC)CCCCC=C12 was read as CCHFV vOTU inh 4.7.
For COc1ccc(-n2c(SCC(=O)Nc3cc(C)c(NC(=O)c4ccccc4)cc3OC)nnc2-c2cccnc2)cc1 the results were CCHFV vOTU inh -2.5.
`COCCCn1c(=N)c(C(=O)NCc2ccc3c(c2)OCO3)cc2c(=O)n3ccccc3nc21` gave RecA intein inh -8.9, GDH-TPI counter 0.6, CCHFV vOTU inh -1.6, Mtb betalactam -4.3 and Mtb FBA inh 6.6.
Nc1[nH]c(C(=O)c2ccccc2)c(-c2ccc(Cl)c(F)c2)c1C(=O)c1c[nH]c2ccccc12 was read as CCHFV vOTU inh 27.6.
Cc1cc(C)cc(N(CC(=O)NC2CCC(C)CC2)S(=O)(=O)c2ccc(Cl)s2)c1 (configuration not stated) was read as CCHFV vOTU inh -0.9.
For CCCCS(=O)(=O)Nc1ccc2cn[nH]c2c1 the results were RecA intein inh 5.8, GDH-TPI counter -7.1, CCHFV vOTU inh -13.8, Mtb betalactam 0.7 and Mtb FBA inh -2.3.
Cc1ccc2cc(N)ccc2n1 was read as GDH-TPI counter 3.4, CCHFV vOTU inh -2.0 and Mtb FBA inh 1.8.
For N#Cc1c(N)n(CCCN2CCOCC2)c2nc3ccccc3nc12 the results were GDH-TPI counter 18.2, CCHFV vOTU inh -177.8, Mtb betalactam -1.6 and Mtb FBA inh 192.3*.
Screening O=C1CCCC/C1=C\Nc1ccc(S(=O)(=O)Nc2cnc3ccccc3n2)cc1 returned RecA intein inh -0.5, GDH-TPI counter 37.5*, CCHFV vOTU inh 3.1, Mtb betalactam 12.5 and Mtb FBA inh 3.6.
For Nc1c(C(=O)c2ccccc2)oc2ccc([N+](=O)[O-])cc12 the results were RecA intein inh 0.9, GDH-TPI counter 33.5*, CCHFV vOTU inh 0.9, Mtb betalactam -2.0 and Mtb FBA inh 3.3.
Screening COc1cc(/C=N/N(C)C)cc(Br)c1O returned RecA intein inh -0.5, GDH-TPI counter 32.3*, CCHFV vOTU inh 20.8, Mtb betalactam -8.0 and Mtb FBA inh 2.5.
Screening CCc1cc(=O)oc2cc(C)cc(OCC(=O)NCCCN3CCOCC3)c12 returned RecA intein inh -3.9, GDH-TPI counter 20.7, CCHFV vOTU inh -30.1, Mtb betalactam 8.1 and Mtb FBA inh 115.7*.
COc1cc(/C=C/c2cc(OC(C)=O)c3ccccc3n2)c(OC(C)=O)c([N+](=O)[O-])c1 was read as RecA intein inh 2.6, GDH-TPI counter 36.8*, CCHFV vOTU inh 0.1, Mtb betalactam -4.5 and Mtb FBA inh -2.8.
COC(=O)c1cc(C#N)c(N2CCN(C)CC2)nc1C was read as RecA intein inh -0.3, GDH-TPI counter 5.0, CCHFV vOTU inh -8.9, Mtb betalactam 1.0 and Mtb FBA inh 0.9.
Screening Cc1noc(C)c1COc1ccc(C(=O)N2CCN(c3cccc(Cl)c3)CC2)cc1 returned GDH-TPI counter -5.5, CCHFV vOTU inh 0.2 and Mtb FBA inh 0.5.
Screening COc1ccc(/C=C2\SC(=O)N(CC(=O)Nc3cccc(C)c3)C2=O)cc1O returned RecA intein inh -0.5, GDH-TPI counter 47.1*, CCHFV vOTU inh 10.6, Mtb betalactam 4.3 and Mtb FBA inh -2.4.
`CCCn1c(C)cc(/C=C(\C#N)C(=O)O)c1C` gave RecA intein inh -1.1, GDH-TPI counter 31.1*, CCHFV vOTU inh 10.3, Mtb betalactam 3.3 and Mtb FBA inh 1.7.
Screening COC(=O)c1cc2c(c3c4cc(C)ccc4n(S(=O)(=O)c4ccc(OC)cc4)c13)C(=O)N(Cc1ccccc1)C2 returned CCHFV vOTU inh 5.9.
`CC(C)=CCn1c2ccc(NC(=O)NCc3ccc(F)cc3)cc2c(=O)n1C` gave GDH-TPI counter 4.9, CCHFV vOTU inh -111.2 and Mtb FBA inh 137.5*.
`O=C(CSc1nnc(COc2ccc(Cl)cc2)n1Cc1ccco1)Nc1ccc(OCc2ccccc2)cc1` gave CCHFV vOTU inh 6.9.

Bioassay records from PubChem BioAssay.
